{"source": "PubChem BioAssay AID488794", "about": "(Sanford-Burnham Center for Chemical Genomics, 2010)", "note": "Screen size: about 1,000 compounds; about 550 (55%) were called active. No stated cut-off is given here; in the data, active means inhibition above about 50%; inactive means the rest. The set was probably picked from earlier hits. A selection follows."}
{"assay": "yeast-expressed human NALP3 blockade, retest – luminescence, single concentration, confirmation (AID 488794)", "details": "yeast expressing human NALP3, luminescence read-out; at 10 µM; stronger effect = higher value"}
{"smiles": "CCCCCCCCCCCCn1ccc(=N)cc1", "inhibition": "82.8% (active)"}
{"smiles": "Cc1cc2ccccn2c1C(C[N+](=O)[O-])c1c(F)cccc1Cl", "note": "(centres undefined)", "inhibition": "23.2% (inactive)"}
{"smiles": "Cc1ccc(-c2nc3ccccc3c(=O)n2-c2ccc(Br)cn2)cc1", "inhibition": "45.7% (inactive)"}
{"smiles": "O=C1/C(=C\\c2ccc3c(c2)OCO3)N2CCC1CC2", "inhibition": "35% (inactive)"}
